Assay [1] in a line: qHTS assay to identify small molecule agonists of the estrogen related receptor (ERR) signaling pathway (AID 1224820). Conditions: ERR reporter cell line, luciferase agonist mode; series mostly up to 46.1 µM. In short, it runs like this:
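Quantitative HTS of the LOPAC library used NTP ERR reporter cells treated 18 h at 37 C. Signal is luminescence after One-Glo addition and a 30 min room-temperature incubation.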

Assay [2] can be described thus: qHTS assay to identify small molecule agonists of the estrogen related receptor signaling pathway with the pleiotropic PPARgamma coactivator (PGC) (AID 1224823). Conditions: ERR/PGC reporter cell line, luciferase agonist mode; series mostly up to 46.1 µM. In short, it runs like this:
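Cell-based luciferase assay in the NTP-supplied PGC/ERR line, 2,000 cells/well; 18 h compound exposure at 37 C, luminescence after One-Glo.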

Molecules are shown by their SMILES. Records with an inconclusive call do not appear. A call without a number means that no potency is given here. Activity calls are given as the source filed them. Calls come from the whole dose curve; as a rule, active = well fitted activation curve with a large enough effect in the repeat runs; inconclusive = weak or mixed curves; inactive = no such curve, though single readings can be large or run the other way.

As for `Cc1c2ccncc2c(C)c2c1[nH]c1ccccc12`, the Potency entry in assay [1] and in assay [2] was “inactive” in each case.
